# Test results as given in patent US20220289795, “EFFICIENT METHOD FOR PREPARING PPR PROTEIN AND USE OF THE SAME” (EditForce, Inc., published 2022).
# Positions count from the first letter of the chain named.
# Legend:
# Test in all cases: RPB-ELISA
# Details in all cases: tags: N-terminal luciferase, C-terminal 6xHis; label: 5'-biotin; ssRNA
# [1] = target: T1, v3.1_PPR7 (Artificial Sequence)
# T1 chain: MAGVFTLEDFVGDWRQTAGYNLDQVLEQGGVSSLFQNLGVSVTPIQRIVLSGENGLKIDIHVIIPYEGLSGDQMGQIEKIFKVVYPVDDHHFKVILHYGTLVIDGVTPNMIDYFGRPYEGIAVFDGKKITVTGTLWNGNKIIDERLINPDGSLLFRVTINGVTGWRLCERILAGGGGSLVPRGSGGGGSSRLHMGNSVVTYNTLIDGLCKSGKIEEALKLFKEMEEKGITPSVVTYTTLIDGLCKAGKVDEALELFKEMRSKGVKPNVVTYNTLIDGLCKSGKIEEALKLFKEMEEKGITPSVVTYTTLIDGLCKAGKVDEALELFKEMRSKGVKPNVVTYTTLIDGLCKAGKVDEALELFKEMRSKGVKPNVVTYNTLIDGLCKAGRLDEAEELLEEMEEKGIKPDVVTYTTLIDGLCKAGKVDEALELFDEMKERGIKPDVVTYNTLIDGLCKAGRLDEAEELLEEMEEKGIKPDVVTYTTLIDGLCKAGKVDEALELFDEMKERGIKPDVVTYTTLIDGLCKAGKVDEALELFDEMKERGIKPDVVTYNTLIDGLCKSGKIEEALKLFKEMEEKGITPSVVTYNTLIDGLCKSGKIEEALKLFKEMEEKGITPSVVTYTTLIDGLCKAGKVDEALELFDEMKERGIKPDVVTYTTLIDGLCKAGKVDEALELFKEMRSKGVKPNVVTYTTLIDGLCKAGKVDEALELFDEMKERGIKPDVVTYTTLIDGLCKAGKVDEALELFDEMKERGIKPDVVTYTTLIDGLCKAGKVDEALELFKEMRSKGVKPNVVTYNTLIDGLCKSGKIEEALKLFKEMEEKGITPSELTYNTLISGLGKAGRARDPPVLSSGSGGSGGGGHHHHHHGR
# Procedure, shortened: (§1)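 5′-biotinylated 30-base RNA probes (18-base target) immobilised on streptavidin plates, then bound 30 min at RT by E. coli lysate with luciferase-fused PPR protein (1.5×10⁸ LU/μL) in Tris pH 7.6 buffer. Binding = luminescence minus no-RNA background.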
# [2] = target: T2, NL_v2_PPR20 (Artificial Sequence)
# T2 chain: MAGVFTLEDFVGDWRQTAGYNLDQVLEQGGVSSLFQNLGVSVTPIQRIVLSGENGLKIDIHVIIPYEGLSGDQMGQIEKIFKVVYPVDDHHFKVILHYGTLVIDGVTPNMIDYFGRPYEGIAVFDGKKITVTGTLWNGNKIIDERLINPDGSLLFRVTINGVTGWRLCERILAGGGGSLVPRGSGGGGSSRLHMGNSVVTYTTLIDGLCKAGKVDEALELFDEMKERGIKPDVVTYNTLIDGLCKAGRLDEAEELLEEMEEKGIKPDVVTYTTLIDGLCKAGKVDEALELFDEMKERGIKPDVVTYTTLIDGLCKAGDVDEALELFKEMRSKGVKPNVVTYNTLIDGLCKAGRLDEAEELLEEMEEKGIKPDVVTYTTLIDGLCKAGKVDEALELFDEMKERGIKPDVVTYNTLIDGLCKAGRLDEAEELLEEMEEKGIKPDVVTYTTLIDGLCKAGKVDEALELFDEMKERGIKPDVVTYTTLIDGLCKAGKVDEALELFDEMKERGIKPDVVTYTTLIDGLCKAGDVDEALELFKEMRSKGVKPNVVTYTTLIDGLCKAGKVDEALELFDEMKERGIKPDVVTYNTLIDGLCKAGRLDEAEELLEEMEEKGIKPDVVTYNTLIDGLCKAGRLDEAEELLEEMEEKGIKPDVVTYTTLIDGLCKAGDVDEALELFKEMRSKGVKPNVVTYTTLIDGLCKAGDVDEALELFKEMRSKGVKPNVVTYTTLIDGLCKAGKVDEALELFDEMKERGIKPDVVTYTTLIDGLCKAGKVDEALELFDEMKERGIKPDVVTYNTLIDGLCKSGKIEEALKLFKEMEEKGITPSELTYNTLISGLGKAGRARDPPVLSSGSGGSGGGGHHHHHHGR
# Procedure, shortened: (§2)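 5′-biotinylated 30-base RNA probes holding 18-base targets were captured on streptavidin plates, blocked, then bound 30 min at room temperature with E. coli lysate of luciferase-fused PPR protein (1.5×10⁸ LU/μL) in Tris-HCl pH 7.6 buffer. After washing, luminescence minus no-RNA background gave binding power.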
# [3] = target: T3, NL_v2_PPR22 (Artificial Sequence)
# T3 chain: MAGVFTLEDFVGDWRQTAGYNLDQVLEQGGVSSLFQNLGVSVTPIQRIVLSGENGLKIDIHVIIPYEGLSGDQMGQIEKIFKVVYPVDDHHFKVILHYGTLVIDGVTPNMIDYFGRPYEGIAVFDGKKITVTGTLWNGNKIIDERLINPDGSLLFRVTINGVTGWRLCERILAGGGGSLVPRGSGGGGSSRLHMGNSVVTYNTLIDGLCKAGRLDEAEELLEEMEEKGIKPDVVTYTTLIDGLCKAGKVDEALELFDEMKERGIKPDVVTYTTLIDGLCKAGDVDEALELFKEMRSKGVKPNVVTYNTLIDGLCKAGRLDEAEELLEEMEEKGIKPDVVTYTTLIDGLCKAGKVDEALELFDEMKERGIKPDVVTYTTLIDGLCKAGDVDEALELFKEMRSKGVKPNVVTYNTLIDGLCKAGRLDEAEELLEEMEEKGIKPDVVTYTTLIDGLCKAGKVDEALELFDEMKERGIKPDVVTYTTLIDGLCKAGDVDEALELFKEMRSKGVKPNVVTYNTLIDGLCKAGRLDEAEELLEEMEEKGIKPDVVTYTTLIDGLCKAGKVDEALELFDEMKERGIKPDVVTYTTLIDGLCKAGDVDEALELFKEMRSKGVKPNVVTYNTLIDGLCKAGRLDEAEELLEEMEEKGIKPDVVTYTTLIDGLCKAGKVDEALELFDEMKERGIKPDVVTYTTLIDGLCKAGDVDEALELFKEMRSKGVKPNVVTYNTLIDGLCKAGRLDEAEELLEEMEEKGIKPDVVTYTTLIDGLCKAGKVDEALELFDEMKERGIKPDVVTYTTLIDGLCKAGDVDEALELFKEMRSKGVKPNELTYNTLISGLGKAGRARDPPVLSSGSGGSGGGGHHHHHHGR
# Procedure, shortened: as §2
# [4] = target: T4, NL_v2_PPR16 (Artificial Sequence)
# T4 chain: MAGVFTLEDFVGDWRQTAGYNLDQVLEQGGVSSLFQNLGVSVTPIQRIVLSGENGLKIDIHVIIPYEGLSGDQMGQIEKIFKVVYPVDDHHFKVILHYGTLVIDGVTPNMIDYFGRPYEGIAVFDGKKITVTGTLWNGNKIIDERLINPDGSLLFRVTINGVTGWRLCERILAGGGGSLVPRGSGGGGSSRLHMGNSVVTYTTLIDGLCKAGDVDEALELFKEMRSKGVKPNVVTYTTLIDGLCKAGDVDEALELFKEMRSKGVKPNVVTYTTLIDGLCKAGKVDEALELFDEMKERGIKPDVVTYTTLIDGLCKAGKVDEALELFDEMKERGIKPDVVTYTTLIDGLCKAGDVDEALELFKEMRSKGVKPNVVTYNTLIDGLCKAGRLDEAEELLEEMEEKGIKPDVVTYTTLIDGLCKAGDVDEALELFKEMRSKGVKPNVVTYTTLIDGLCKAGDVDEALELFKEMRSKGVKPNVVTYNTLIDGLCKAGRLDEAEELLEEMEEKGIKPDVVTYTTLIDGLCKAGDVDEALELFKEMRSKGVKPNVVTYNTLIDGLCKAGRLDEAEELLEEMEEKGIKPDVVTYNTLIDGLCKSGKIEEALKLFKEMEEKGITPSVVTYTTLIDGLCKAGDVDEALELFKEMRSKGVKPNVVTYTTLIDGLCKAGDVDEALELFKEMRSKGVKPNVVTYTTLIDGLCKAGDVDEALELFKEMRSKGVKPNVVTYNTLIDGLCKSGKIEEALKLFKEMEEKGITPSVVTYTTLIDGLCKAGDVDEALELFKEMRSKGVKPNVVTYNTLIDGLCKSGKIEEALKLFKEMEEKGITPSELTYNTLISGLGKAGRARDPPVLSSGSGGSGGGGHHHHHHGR
# Procedure, shortened: as §2
# [5] = target: T5, v3.1_PPR22 (Artificial Sequence)
# T5 chain: T3 chain with D283K, D388K, D493K, D598K, D703K, D808K
# Procedure, shortened: as §1
sequence,measurement,setting,value
GGUUAGAGAUACAGUGUG,binding signal,[1],23.4 log2 luminescence
GUGGGGGUGGUAGGAAAU,binding signal,[2],22.4 log2 luminescence
same,binding signal,[3],21 log2 luminescence
same,binding signal,[4],22.1 log2 luminescence
same,binding signal,[1],24.2 log2 luminescence
same,binding signal,[5],20.8 log2 luminescence
GGUGGUGAGGCCCUGGGC,binding signal,[2],21.1 log2 luminescence
same,binding signal,[1],23.8 log2 luminescence
same,binding signal,[5],20.9 log2 luminescence
GUCAGAGGGUUCUGGAUU,binding signal,[1],21.3 log2 luminescence
GACUCAGGAAUCGGCUCU,binding signal,[1],21 log2 luminescence
